In PubChem BioAssay (EPA / NIEHS):
“And” between values parts separate entries of the source, which are not always exact repeats. Equal values may be shown once. Where a structure was tested more than once in an assay, its records may differ in their call. The source made the active and inactive calls. Rule for the calls: active = hit-call score of the fitted dose curve at least 0.9, where 1 is the maximum; inactive = score below 0.9.

These compounds were tested on CD40, CD40 (gene 958) (assay: BSK_LPS_CD40: BioMAP Diversity Plus: LPS Assay for CD40 Biomarker Activity (AID 2283076)). Conditions: primary human HUVEC with PBMC; actives raise or lower the signal.
Experimental: BSK_LPS is a cell-based, multiplexed-readout assay that uses umbilical vein endothelium and peripheral blood mononuclear cells, a human vascular primary cell co-culture, with measurements taken at 24 hours after chemical dosing in a 96-well plate.BSK_LPS_CD40 is an assay component measured in the BSK_LPS assay. It measures CD40 antibody related to regulation of gene expression using ELISA technology.Data from the assay component BSK_LPS_CD40 was analyzed into 1 assay endpoint. This assay endpoint, BSK_LPS_CD40, was analyzed with bidirectional fitting relative to DMSO as the negative control and baseline of activity. Using a type of binding reporter, gain or loss-of-signal activity can be used to understand changes in the signaling as they relate to the gene CD40. Furthermore, this assay endpoint can be referred to as a primary readout, because this assay has produced multiple assay endpoints where this one serves a signaling function. To generalize the intended target to other relatable targets, this assay endpoint is annotated to the cytokine intended target family, where the subfamily is inflammatory factor.
The levels of cell surface (or secreted, indicated by the prefix "s") biomarker endpoints were measured by ELISA. Overt cytotoxicity to cells in confluent adherent cultures (all systems other than the BT system) was assessed by measuring total protein levels using sulforhodamine B (SRB) staining in parallel cultures at the time of biomarker measurements, indicated as SRB endpoints. For proliferation assays for adherent cell types, individual cell types are cultured at sub-confluence and relative cell numbers quantified by SRB staining at time points optimized for each system (48 h: 3C and CASM3C systems; 72 h: BT and HDF3CGF systems; 96 h: SAg system). SRB was performed by staining cells with 0.1% SRB after fixation with 10% TCA and reading wells at 560 nm.Viability and proliferation of PBMC (T cells) was quantified by Alamar Blue reduction for the SAg and BT systems. For PBMC viability (referred to as PBMC Cytotoxicity within the assay endpoint names), cells were plated (75,000/well in a 96-well plate) and then chemical samples added for 1 h before addition of activators, SEB and TSST-1 (20 ng/mL final concentration each). Cells were incubated for 90 h. Then, Alamar Blue (20 uL/well) (Invitrogen, Cat DAL1100) was added for 6 h, and the plates were read with a fluorescence microplate reader at 546/580 nm (excitation/emission). For PBMC proliferation, cells were plated and activated as above but incubated for only 16 h prior to addition of Alamar Blue. Plates were read after 6 h.
With `Nc1ccc(N)c([N+](=O)[O-])c1` the outcome was “inactive”. `O=S1(=O)CC(Cl)(Cl)C(Cl)(Cl)C1` was tested, and the AC50 was 0.457 µM (active). In the case of `CC1=CC(C)C(C=O)C(C)C1` (stereo not given) (tested in a mixture with another compound), the outcome is reported as “inactive”. With `C#C[C@]1(O)CC[C@H]2[C@@H]3CCc4cc(O)ccc4[C@H]3CC[C@@]21C` the outcome was “inactive”. With `O=S(=O)(O)C(F)(F)C(F)(F)OC(F)(F)C(F)(F)F` the outcome was “inactive”. For `O=C(O)C(F)(F)OC(F)(F)C(F)(F)OC(F)(F)C(F)(F)C(F)(F)C(F)(F)F`, the outcome was “inactive” and the AC50 was 48.6 µM (active). For `CCC(=O)OCC=Cc1ccccc1`, the outcome was “inactive”. With `C=C(C)C(=O)OCCC(F)(F)C(F)(F)C(F)(F)C(F)(F)C(F)(F)C(F)(F)C(F)(F)C(F)(F)F` the outcome was “inactive”. With `NC(=O)c1c(Cl)cccc1Cl` the outcome was “inactive”. For `C=CC(=O)OCC(CO)(COC(=O)C=C)COC(=O)C=C`, the AC50 was 0.454 µM (active). `CCn1cc(C(=O)O)c(=O)c2ccc(C)nc21` was tested, and the outcome was “inactive”. For `CCCO[Si](OCCC)(OCCC)OCCC`, the outcome was “inactive”. For `CCCCCCCCCCCCS`, the AC50 was 20 µM (active). With `C=C1CC/C=C(\C)CC[C@@H]2[C@@H]1CC2(C)C` the AC50 was 30.5 µM (active). For `OCC(F)(OC(F)(F)C(F)(OC(F)(F)C(F)(F)C(F)(F)F)C(F)(F)F)C(F)(F)F` (stereo not given), the outcome was “inactive” and the AC50 was 1.1 µM (active). With `CC/C(=C(\c1ccccc1)c1ccc(OCCN(C)C)cc1)c1ccccc1` the AC50 was 7.05 µM (active) and 5.81 µM (active). For `CC1(C)[C@H](C=C(Cl)Cl)[C@H]1C(=O)OCc1cccc(Oc2ccccc2)c1`, the outcome was “inactive”. `CC(C)Cc1ccc(C(C)C(=O)O)cc1` (stereo not given) was tested, and the outcome was “inactive”. In the case of `CCCCCCCCCC(=O)OCC`, the outcome is reported as “inactive”. In the case of `CC(=O)OC(C)(C)C1CC=C(C)CC1` (stereo not given), the outcome is reported as “inactive”. In the case of `O=C(c1ccc(OCCN2CCCCC2)cc1)c1c(-c2ccc(O)cc2)sc2cc(O)ccc12`, the AC50 is reported as 16.6 µM (active). With `C=C(F)C(=O)OC(C(F)(F)F)C(F)(F)F` the outcome was “inactive”. `CC(C)(CO)CO` was tested, and the outcome was “inactive”. For `CC(C)(C)c1cccc(O)c1`, the outcome was “inactive”. In the case of `COC(=O)c1ccc(C(=O)OC)cc1`, the outcome is reported as “inactive”. For `c1ccc(OCCOc2ccccc2)cc1`, the outcome was “inactive”. `CCCCCCCC1CCCC1=O` (stereo not given) was tested, and the outcome was “inactive”. For `CC(=O)OCC=C(C)CCC=C(C)CCC=C(C)C`, the outcome was “inactive”. `CCOC(=O)CCCCCCCCC(=O)OCC` was tested, and the outcome was “inactive”. `OCCN1CCOCC1` was tested, and the outcome was “inactive”. For `CCCCN(CCO)CCO`, the outcome was “inactive”. For `COc1ccccc1NC(=O)CC(C)=O`, the outcome was “inactive”. `O=C1OC2(c3ccc(O)cc3Oc3cc(O)ccc32)c2ccccc21` was tested, and the outcome was “inactive”. For `CC=CC(=O)C1=C(C)C=CCC1(C)C`, the outcome was “inactive”. With `C=C(C)C(N)=O` the outcome was “inactive”. With `CC(=O)CCC=C(C)CCC=C(C)C` the outcome was “inactive”. In the case of `O=C(O)C(F)(F)C(F)(F)C(F)(F)C(F)(F)C(F)(F)C(F)(F)C(F)(F)C(F)F`, the outcome is reported as “inactive”. In the case of `CC(=O)c1ccc(C)cc1`, the outcome is reported as “inactive”.
